Experimental data reported in the supplement of paper PMC9254222.
In all, about 1,100 compounds were measured (“Wnt reporter firefly/Renilla luciferase ratio relative to plate median”: median about 1.1, highest 2% from about 1.6 on). The sample as a whole holds a higher share of the highest values than the screen did.

System: HEK293T (UBE3A T485A transfected, BAR Wnt reporter)
Assay: Wnt reporter firefly/Renilla luciferase ratio relative to plate median (fold (linear ratio)); higher = more Wnt/beta-catenin reporter activation
Conditions: 24 h
In short: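 Chemicals at 0.01–100 uM were left on transfected HEK293T cells for 24 h, after a four-hour wait following transfection. The cells held a BAR firefly luciferase Wnt reporter, TK-Renilla and an expression plasmid. Wnt activity, as the firefly/Renilla ratio from a Dual-Glo luciferase readout, and cell health, as raw Renilla, were median-centred within each plate. Results average four biological replicates.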

SMILES | Wnt reporter firefly/Renilla luciferase ratio (concentration: 0.1 uM) | Wnt reporter firefly/Renilla luciferase ratio (concentration: 1 uM) | Wnt reporter firefly/Renilla luciferase ratio (concentration: 10 uM) | Wnt reporter firefly/Renilla luciferase ratio (concentration: 100 uM) | Wnt reporter firefly/Renilla luciferase ratio (concentration: 0.01 uM)
CC(C)C(=O)OCC(C)(C)C(OC(=O)C(C)C)C(C)C (stereo not drawn) [2,2,4-Trimethyl-1,3-pentanediol diisobutyrate] | 0.92 | 0.885 | 1.15 | 1.64 | 
CN1CCC(c2c(O)cc(O)c3c(=O)cc(-c4ccccc4Cl)oc23)C(O)C1 (stereo unspecified) [Flavopiridol] | 2 |  |  |  | 1.17
CCc1ccc(CCOc2ccc(CC3SC(=O)NC3=O)cc2)nc1.Cl (stereo not drawn) [Pioglitazone hydrochloride] | 0.94 | 0.896 | 0.903 | 1.1 | 
CCO[Si](CCCNC(N)=O)(OCC)OCC [1-[3-(Triethoxysilyl)propyl]urea] | 1.11 | 0.853 | 1.36 | 1.66 | 
Oc1ccc(C(c2ccc(O)cc2)C(Cl)(Cl)Cl)cc1 [2,2-Bis(4-hydroxyphenyl)-1,1,1-trichloroethane] | 1.3 | 0.957 | 0.541 |  | 1.02
COc1ccc2sc(C(=O)Nc3nnn[n-]3)c(OC(C)C)c2c1.[Na+] | 1.08 | 1.08 | 1.35 |  | 
c1ccc2ccccc2c1 [Naphthalene] | 1.17 | 1.18 | 1.32 | 1.48 | 
CCCCCCCCOc1ccc(C(=O)c2ccccc2)c(O)c1 [Octabenzone] | 1.12 | 1.08 | 0.916 | 1.2 | 
CCCCOC(=O)c1ccccc1 [Butyl benzoate] | 1.4 | 0.911 | 1.09 | 1.11 | 
NC(=O)N1c2ccccc2C=Cc2ccccc21 [Carbamazepine] | 1.35 | 0.977 | 0.997 | 0.929 | 
Oc1ccccc1 [Phenol] | 0.93 | 1.28 | 1.19 | 1.35 | 
CC(C)=CCCC(C)=CC=O [3,7-Dimethyl-2,6-octadienal] | 1.11 | 1.26 | 1.03 | 1.09 | 
CCOC(=O)C(C)Oc1ccc(Oc2nc3ccc(Cl)cc3o2)cc1 (stereo unspecified) [Fenoxaprop-ethyl] | 1.37 | 0.888 | 0.884 | 0.813 | 1.14
CC(C)(C)c1cc(O)c(C(C)(C)C)cc1O [2,5-Di-tert-butylbenzene-1,4-diol] | 1.14 | 0.988 | 1.13 |  | 
O=C(c1ccc(O)cc1O)c1ccc(O)cc1O [2,2',4,4'-Tetrahydroxybenzophenone] | 1.29 | 1.33 | 1.49 | 0.463 | 
CCC(C)N(C)C(=O)c1cc2ccccc2c(-c2ccccc2Cl)n1 (stereo unspecified) | 0.925 | 1.31 | 1.03 | 0.292 | 
C1N2CN3CN1CN(C2)C3 [Methenamine] | 1.17 | 1.16 | 1.23 | 1.71 | 
Cl.Clc1cc(Cl)c2c(c1)N=C1CCCCCN1C2 | 0.996 | 1.26 | 1.13 | 0.303 | 

SMILES | Wnt reporter firefly/Renilla luciferase ratio (concentration: 0.1 uM) | Wnt reporter firefly/Renilla luciferase ratio (concentration: 1 uM) | Wnt reporter firefly/Renilla luciferase ratio (concentration: 10 uM) | Wnt reporter firefly/Renilla luciferase ratio (concentration: 100 uM) | Wnt reporter firefly/Renilla luciferase ratio (concentration: 0.01 uM)
CCCC(CCC)C(=O)O [Valproic acid] | 0.995 | 1.01 | 1.14 | 1.69 | 1.2
CCCOC(=O)c1ccc(O)cc1 [Propylparaben] | 1.46 | 1.02 | 0.949 | 0.169 | 
O=C(O)[C@H](O)[C@@H](O)C(=O)O [L-Tartaric acid] | 1.14 | 1.29 | 0.958 | 1.46 | 
CC(C)(C)c1cccc(C(C)(C)C)c1O [2,6-Di-tert-butylphenol] | 1.12 | 1.01 | 1.3 | 1.72 | 
Cc1ccc(C(C)C)c(O)c1 [Thymol] | 0.988 | 1.09 | 1.29 | 1.08 | 
CCCCCCCCCCCC[N+](C)(C)C.[Cl-] [Dodecyltrimethylammonium chloride] | 1.41 | 1.1 | 0.377 |  | 
O=C([N-]S(=O)(=O)/C=C/c1ccccc1)c1ccc(F)cc1Cl.[Na+] | 1.15 | 1.07 | 0.657 | 0.3 | 
CCCCC(CC)C(=O)O (stereo unspecified) [2-Ethylhexanoic acid] | 0.925 | 1 | 1.4 | 1.2 | 
Cc1occc1C(=O)Nc1ccc(C(=O)N2CCC(F)(F)/C(=C\C(=O)N3CCC(N4CCCCC4)CC3)c3ccccc32)cc1.Cc1occc1C(=O)Nc1ccc(C(=O)N2CCC(F)(F)/C(=C\C(=O)N3CCC(N4CCCCC4)CC3)c3ccccc32)cc1.O=C(O)/C=C/C(=O)O | 1.22 | 0.982 | 0.94 |  | 
CS(=O)(=O)c1ccc([C@@H](C[C@H]2CCC(=O)C2)C(=O)Nc2cnccn2)cc1Cl [Piragliatin] | 1.03 | 0.959 | 1.02 | 1.3 | 
CC(=O)[C@@]1(O)CC[C@H]2[C@@H]3CCC4=CC(=O)CC[C@]4(C)[C@H]3CC[C@@]21C [17alpha-Hydroxyprogesterone] | 1.06 | 1.02 | 1.03 | 0.475 | 
O=C(NS(=O)(=O)/C=C/c1cccs1)c1ccc(F)cc1Br | 1.13 | 1.12 | 0.456 | 0.251 | 
CCCCCCC(=O)OCC [Ethyl heptanoate] | 1.14 | 1.05 | 1.47 | 1.14 | 
OCC(CO)(CO)CO [Pentaerythritol] | 1.18 | 1.51 | 1.13 | 1.27 | 
CCOCCOCCOCCO [2-[2-(2-Ethoxyethoxy)ethoxy]ethanol] | 0.979 | 0.929 | 1.01 | 1.62 | 
CC(C)(O)c1ccc(CNC(=O)c2cccnc2Oc2ccc(F)cc2)cc1 | 0.96 | 1.05 | 1.22 | 0.695 | 
C[C@@H](Oc1ccc(CNC(=O)c2cccnc2Oc2ccc3c(c2)OCO3)c(F)c1)C(=O)O | 1.14 | 1.12 | 1.13 | 1.33 | 
